From PubChem BioAssay AID2129 (The Scripps Research Institute Molecular Screening Center, 2009)
Hit rate of the full screen: of about 320,000 compounds, about 2,200 (0.69%) were called active. The sample holds actives, similar compounds and a random draw of the others, so the mix is not that of the screen. Values without a mark were called inactive.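 How the source made its calls: active means inhibition above the mean of all tested compounds plus 3 SD, cutoff set per campaign (cut at about 30% in these data); inactive means the rest.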

What follows are compounds tested against Bcl-2-like protein 1 (Homo sapiens) (UniProt Q07817) (assay: inhibitors of human Bcl-xL, primary screen, biochemical, fluorescence polarization, HTS (AID 2129;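 further: 0% = DMSO wells and 100% = unlabeled Bim-BH3 peptide competitor; inhibitors lower millipolarization by displacing the labeled peptide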)). Conditions: GST-Bcl-xL / FITC-Bim BH3 peptide fluorescence polarization; at 10.9 µM; stronger effect = higher value.
Chain of Bcl-2-like protein 1 (Homo sapiens) (Q07817 whole entry, looked up): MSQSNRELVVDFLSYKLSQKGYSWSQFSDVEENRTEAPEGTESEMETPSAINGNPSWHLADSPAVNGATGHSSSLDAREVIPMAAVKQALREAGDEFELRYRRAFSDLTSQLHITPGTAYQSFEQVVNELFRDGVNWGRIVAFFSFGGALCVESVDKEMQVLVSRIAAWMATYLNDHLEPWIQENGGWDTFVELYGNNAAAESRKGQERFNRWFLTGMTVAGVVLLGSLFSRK
Compound O=C(COc1ccc(/C=N/NS(=O)(=O)c2ccccc2)cc1)NCCc1ccccc1 has an inhibition of 5.85%.
For COc1ccc(CCNC(=O)CCCCCNC(=O)N2CCn3c2nc2ccccc23)cc1OC, the inhibition was 1.04%.
CCCN1CC=C2C(C#N)=C(N)C(C#N)(C#N)C(c3cc(OC)ccc3OC)C2C1 (stereo not given) was tested, and the inhibition was 68.3% (active).
For CC1CC(C)CN(S(=O)(=O)c2cccc(C(=O)N3C(=O)c4cccc(N)c4C3=O)c2)C1 (stereo not given), the inhibition was 30.5% (active).
Compound COc1ccc(CN2CCCC(N3CCc4ccccc4C3)C2)c(O)c1 (stereo not given) has an inhibition of -3.09%.
Work on Cc1oc2c(c1C(=O)N1CCOCC1)C(=O)c1ccccc1C2=O yielded an inhibition of -1.81%.
With Cc1c(CN2CCCCC2)c(O)n(CCO)c(=O)c1C#N the inhibition was 21.4%.
In the case of C/C(CC(=O)NC(C)c1ccccc1)=N\NC(N)=S (stereo not given), the inhibition is reported as 4.39%.
For Cc1cnc(C(=O)Oc2cccc(Cl)c2Cl)cn1, the inhibition was 9.01%.
With NC(=O)COC(=O)c1ccc2c(c1)C(=O)N(Cc1ccco1)C2=O the inhibition was 4.63%.
In the case of CC(NC(=O)CSc1nc2c(cc1C#N)CN(C)CC2)c1ccccc1 (stereo not given), the inhibition is reported as 36.7% (active).
With C=CCc1ccccc1OCC(=O)N/N=C/c1ccccc1OCC the inhibition was 0.68%.
CCOC(=O)c1ccc(NC(=O)c2c(NCc3ccccc3)[nH]c(=O)[nH]c2=O)cc1 gave an inhibition of 2.87%.
In the case of COc1ccc(C#Cc2c(-c3ccc(OC)cc3)oc3ccc(-c4ccc5c(c4)OCO5)cc23)cc1, the inhibition is reported as -0.02%.
For CCOC(=O)c1oc2c(CN3CCN(CCO)CC3)c(O)c(CC)cc2c(=O)c1-c1nc2ccccc2s1, the inhibition was 4.57%.
COCCOC(=O)c1sc(=S)n(CCOC)c1N was tested, and the inhibition was 90.3% (active).
Work on Cc1cccc(NC(=O)c2cc(S(=O)(=O)N3CCC4(CC3)OCCO4)ccc2F)c1 yielded an inhibition of 0.06%.
CN(CCOc1ccccc1)C(=O)c1cc(-c2ccco2)nc2ccccc12 was tested, and the inhibition was 30.5% (active).
CC(=O)N1c2ccc(S(=O)(=O)N3CCC(C(=O)NC4CCCC(C)C4C)CC3)cc2CC1C (stereo not given) gave an inhibition of 0.13%.
In the case of COCCNC(=O)Nc1ccc2nc(-c3ccco3)c(-c3ccco3)nc2c1, the inhibition is reported as 120% (active).
For Cn1cccc1C(=O)NNC(=O)COc1ccc(Br)cc1, the inhibition was 1.85%.
CC1(C)c2[nH]c3ccccc3c2C[C@H]2C(=O)N(N)CC(=O)N21 was tested, and the inhibition was 1.69%.
For CC(C)OC(=O)CN1C(=O)C(=O)c2ccccc21, the inhibition was 10.2%.
CC(C)C1N=C2c3ccccc3N=C(SCC(=O)c3ccc(O)c(O)c3)N2C1=O (stereo not given) gave an inhibition of 13.5%.
For Cc1ccc(SCC(=O)Nc2nncs2)cc1, the inhibition was -0.16%.
For CC(OC(=O)c1ccc2noc(-c3ccccc3)c2c1)C(N)=O (stereo not given), the inhibition was 2.5%.
With C[n+]1ccccc1C1CCCC/C1=N\Nc1ccc([N+](=O)[O-])cc1[N+](=O)[O-] (stereo not given) the inhibition was -14.1%.
CC1(OC(=O)C2CCCC2)C(=O)C=C2C=C(c3ccc(C#N)cc3)OC=C2C1=O (stereo not given) gave an inhibition of 10.6%.
For C=CCOc1cccc(C2C(C(=O)c3ccc(C)o3)=C(O)C(=O)N2CCCn2ccnc2)c1 (stereo not given), the inhibition was 0.01%.
Work on CC(=O)CC[C@@H](C)O[C@@H]1OC(C)[C@H](O)CC1O (stereo not given in full) yielded an inhibition of 1.11%.
C=CCn1c(SCCOc2ccc(OC)cc2)nnc1C(NC(=O)c1ccc(OC)cc1)C(C)C (stereo not given) showed an inhibition of 4.55%.
With O=C(O)c1ccc2c3c(cccc13)C(=O)N(OS(=O)(=O)c1ccccc1)C2=O the inhibition was -6.08%.
O=C(NCCSCc1ccccc1)c1ccc(Cl)c(S(=O)(=O)N2CCOCC2)c1 showed an inhibition of 1.38%.
CCCCOP(=O)(c1ccc(N(C)C)cc1)C(O)c1cc(OC)ccc1OC (stereo not given) was tested, and the inhibition was 5.82%.
In the case of Cc1ccc(C(=O)N/N=C/c2cccc3ccccc23)cn1, the inhibition is reported as 0.59%.
Cc1ccc(Cc2cnc(NC(=O)/C(C#N)=C/c3ccc(-c4cccc([N+](=O)[O-])c4)o3)s2)cc1 was tested, and the inhibition was 1.29%.
CCN1C(=O)[C@@H]2[C@@H](c3ccc(-c4ccc(OC)cc4)c(OC)c3)N3CCC[C@@]3(C(=O)OC)[C@@H]2C1=O gave an inhibition of 4.65%.
CN1CCN(S(=O)(=O)c2cccc(C(=O)O)c2)CC1 gave an inhibition of 6.51%.
With C=CCOc1cccc(C2C(C(=O)c3ccc(C)o3)=C(O)C(=O)N2c2nnc(C)s2)c1 (stereo not given) the inhibition was 88.7% (active).
C=CCN(C(=O)Nc1ccc2oc(C)nc2c1)c1ccccc1 showed an inhibition of 13.5%.
In the case of O=C(C1=C(O)C(=O)N(Cc2ccccc2)C1c1cccnc1)c1ccco1 (stereo not given), the inhibition is reported as 3.45%.
Work on O=C(Oc1cccc(O)c1)C1CCCCC1 yielded an inhibition of 1.38%.
Work on COc1ccc2cc1Oc1ccc(cc1)C[C@H]1c3cc(c(OC)cc3CCN1C)Oc1c(O)c(OC)cc3c1[C@H](C2)N(C)CC3 yielded an inhibition of 6.82%.
With Cc1ccc(CSCC(=O)N(C)CC(=O)Nc2ccc(C)cc2)cc1 the inhibition was 1.73%.
Cc1ccc(NC(=O)C2CC2c2ccccc2)cc1 (stereo not given) showed an inhibition of 2.22%.
For COc1ccccc1Cn1c(CO)nc2ccccc21, the inhibition was 0.35%.
With Cc1cc(S(=O)(=O)c2cc3ccc(O)c(C)c3oc2=O)ccc1F the inhibition was 40.6% (active).
CC1CCN(C(=S)NC(=O)c2ccccc2Br)CC1 gave an inhibition of 1.04%.
For CC/C(C)=N/Nc1nc2sc3c(c2c(=O)[nH]1)CC(C)(C)OC3, the inhibition was 67.3% (active).
Cc1ccc(S(=O)(=O)Nc2nc3ccccc3nc2N2CCc3ccccc3C2)cc1 showed an inhibition of 6.46%.
In the case of COCCn1c(N)c(NCc2ccccc2)c(=O)[nH]c1=O, the inhibition is reported as 64.6% (active).
O=C(COC(=O)Cn1cnc2ccccc21)Nc1cccc2c1C(=O)c1ccccc1C2=O was tested, and the inhibition was 137% (active).
O=c1onc(-c2c(F)cccc2F)n1-c1ccccc1Cl was tested, and the inhibition was 3.32%.
COc1ccc(C2C=C(c3ccc(Br)cc3)Nc3nc(NS(C)(=O)=O)nn32)cc1 (stereo not given) was tested, and the inhibition was 164% (active).
Compound CC(=O)NNC(=O)c1csc(Cc2c(Cl)sc3ccc(Cl)cc23)n1 has an inhibition of 1.7%.
With COc1cc(/C=C2\CCCc3c2nc2ccccc2c3C(=O)O)cc(Cl)c1O the inhibition was 9.54%.
In the case of O=C(CSc1nnc(SCc2ccc(Cl)cc2)s1)N/N=C/c1ccccc1Cl, the inhibition is reported as -6.66%.
Cc1cc(S(=O)(=O)NCc2ccccn2)c(Cl)cc1Cl was tested, and the inhibition was 4.73%.
With O=C(NCCc1ccc(C(F)(F)F)cc1)c1ccc2c(c1)OCO2 the inhibition was 2.41%.
CCOc1cc(/C=C/C(=O)OCC(=O)NCCN2C(=O)CSC2=O)ccc1OCC(C)C gave an inhibition of -5%.
